SMILES strings stand for the structures. Results filed as inconclusive are left out. Active and inactive are the calls of the source. Unless noted, calls come from the whole dose curve; as a rule, active = well fitted curve in the direction sought with a large enough effect; inconclusive = small, poorly fitted or top-dose-only effect, or another doubt; inactive = no such curve, though single readings can be large; an effect the other way counts as inactive or inconclusive.

The target in test [1] is Lysosomal acid glucosylceramidase (Homo sapiens) (UniProt P04062). Put plainly: Glucocerebrosidase-p2 (AID 348; in the data active = potency below about 10 µM; note: potency is the fitted concentration of half-maximal effect). As to conditions: purified GBA, blue fluorogenic substrate, 40 min. The procedure, abridged: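 Normal human glucocerebrosidase (0.2 nM) with blue fluorogenic substrate (80 uM final) in citrate/phosphate pH 5.9 with 10mM sodium taurocholate, 0.01% tween-20; 40 min RT, NaOH/glycine stop; fluorescence Ex 365/Em 440; AC50 from a titration from 0.6 nM upwards.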
Chain of Lysosomal acid glucosylceramidase (Homo sapiens) (P04062 whole entry, looked up): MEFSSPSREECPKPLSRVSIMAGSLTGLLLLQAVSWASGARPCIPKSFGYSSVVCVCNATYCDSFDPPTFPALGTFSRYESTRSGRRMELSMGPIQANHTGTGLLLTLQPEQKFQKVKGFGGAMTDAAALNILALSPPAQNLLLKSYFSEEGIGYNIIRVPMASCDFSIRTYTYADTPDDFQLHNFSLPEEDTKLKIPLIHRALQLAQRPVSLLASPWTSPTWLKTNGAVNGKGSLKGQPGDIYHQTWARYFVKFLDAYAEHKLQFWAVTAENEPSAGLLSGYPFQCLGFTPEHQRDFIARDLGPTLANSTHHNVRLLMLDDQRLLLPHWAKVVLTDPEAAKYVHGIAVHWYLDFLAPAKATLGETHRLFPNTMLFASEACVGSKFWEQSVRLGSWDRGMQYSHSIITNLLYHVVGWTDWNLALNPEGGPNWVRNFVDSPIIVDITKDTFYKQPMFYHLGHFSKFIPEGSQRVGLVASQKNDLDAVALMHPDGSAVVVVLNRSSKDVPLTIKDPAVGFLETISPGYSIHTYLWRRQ

A short description of test [2]: AP1 Signaling Pathway (AID 357; active = well fitted curve in either direction with a large enough effect, not every such curve was filed as active; note: % is set by controls: 0 for no effect and ±100 for the full control effect). As to conditions: ME-180 AP-1-bla reporter, EGF-induced, beta-lactamase ratio, 5 h; at 7.69 µM (top of the series) unless noted. In short, it runs like this: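 AP-1-bla ME-180 cells, Opti-MEM + 0.5% dialyzed FBS, plated overnight 37 °C. Cpd titration + EC50 EGF, 5 h 37 °C. CCF4 2.5 h RT; ex 405, em 460/530 ratio → %activity, AC50.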

Test [3] addresses Cytochrome P450 1A2 (Homo sapiens) (UniProt P05177). Put plainly: p450-cyp1a2 (AID 410; calls by dose curve; note: potency is the fitted concentration of half-maximal effect;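 for activity change, negative = inhibition: -100% = full effect of reference inhibitor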). As to conditions: recombinant CYP1A2, luciferin-ME demethylation, luminescence; series mostly up to 57 µM. In short, it runs like this:
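Read-out is luminescence from luciferin produced by CYP1A2 demethylation of Luciferin-ME (100uM, at Km). Detection reagent stopped the 60 min NADPH-dependent reaction; signals were normalized to 57 uM furafylline.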

Test [4] in a line: NFAT Signaling Pathway (AID 444; active = well fitted curve in either direction with a large enough effect, not every such curve was filed as active;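 note: carbachol stimulus at about its EC50 of 1 µM final; % is set by controls: 0 for no effect and ±100 for the full control effect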). As to conditions: Jurkat NFAT-bla M1, carbachol, beta-lactamase ratio, 5 h; at 7.69 µM (top of the series) unless noted. In short, it runs like this:
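Jurkat cells carrying an NFAT-driven β-lactamase reporter and co-transfected muscarinic M1 receptor were treated with compound plus carbachol (1 uM final, an EC50 level) for 5 h at 37 °C. CCF4 loading followed for 1 h at RT; 460/530 nm ratio gave %activity.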

A short description of test [5]: Stat Signaling Pathway (AID 446; active = well fitted curve in either direction with a large enough effect, not every such curve was filed as active;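 note: ME-180 cervical cancer cells given 40 pM IL-6 alongside compound; SIE-controlled beta-lactamase reporter measured as 460/530 nm FRET emission ratio; % is set by controls: 0 for no effect and ±100 for the full control effect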). As to conditions: ME-180 (cervical carcinoma) SIE beta-lactamase reporter, IL-6 stimulated, 5 h; at 7.69 µM (top of the series) unless noted. In short, it runs like this:
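Overnight-plated ME-180 cells bearing a STAT Inducible Element beta-lactamase reporter; 5 h co-exposure to compound and 40 pM IL-6; values normalized to 300 pM IL-6 and 125 nM JAK inhibitor controls.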

Test [6] deals with Glucocorticoid receptor (Homo sapiens) (UniProt P04150). Put plainly: GR-GFP Redistribution (AID 450;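 active = compounds whose dose series gives a full or clear partial fitted curve of increased nuclear translocation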; note: potency is the fitted concentration of half-maximal effect). As to conditions: U2OS GR-GFP nuclear translocation, laser cytometry, 2 h.
Chain of Glucocorticoid receptor (Homo sapiens) (P04150 whole entry, looked up): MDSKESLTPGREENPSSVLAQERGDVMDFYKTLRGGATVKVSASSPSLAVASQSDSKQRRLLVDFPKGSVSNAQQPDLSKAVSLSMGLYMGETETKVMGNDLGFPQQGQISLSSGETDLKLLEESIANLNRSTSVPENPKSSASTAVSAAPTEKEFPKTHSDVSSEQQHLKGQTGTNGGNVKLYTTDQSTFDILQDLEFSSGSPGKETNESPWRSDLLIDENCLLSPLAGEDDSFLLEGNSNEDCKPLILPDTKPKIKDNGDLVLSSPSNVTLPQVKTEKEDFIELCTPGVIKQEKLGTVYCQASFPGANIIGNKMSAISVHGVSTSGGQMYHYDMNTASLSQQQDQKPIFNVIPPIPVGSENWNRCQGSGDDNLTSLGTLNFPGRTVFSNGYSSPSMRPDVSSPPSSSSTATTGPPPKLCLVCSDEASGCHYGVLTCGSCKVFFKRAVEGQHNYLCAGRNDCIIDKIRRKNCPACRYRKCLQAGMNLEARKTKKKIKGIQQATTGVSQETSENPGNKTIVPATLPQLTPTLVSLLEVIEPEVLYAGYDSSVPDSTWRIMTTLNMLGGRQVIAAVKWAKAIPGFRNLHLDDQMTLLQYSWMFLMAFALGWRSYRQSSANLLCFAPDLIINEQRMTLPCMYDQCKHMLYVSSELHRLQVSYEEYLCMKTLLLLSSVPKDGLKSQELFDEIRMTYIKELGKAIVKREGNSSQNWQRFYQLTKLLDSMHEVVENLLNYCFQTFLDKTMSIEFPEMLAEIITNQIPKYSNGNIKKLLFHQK
Test [7] shares this target. Put plainly: GR-EFC Redistribution (AID 451; calls by dose curve; note: potency is the fitted concentration of half-maximal effect). As to conditions: CHO-K1 GR-EFC translocation, beta-gal luminescence, 2 h. The procedure, abridged:
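CHO-K1 cells stably expressing nuclear-localized β-gal enzyme acceptor and GR fused C-terminally to the enzyme donor fragment; ligand-driven nuclear translocation restores β-gal by complementation. Compounds titrated up to 46 uM final, 2 h at 37 °C; luminescence read.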

Test [8] deals with Mitogen-activated protein kinase 10 (Mus musculus) (UniProt Q61831). Put plainly: JNK3 AlphaScreen Assay (AID 530; active = well fitted curve in either direction with a large enough effect, not every such curve was filed as active;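 note: kinase came from lysate of stimulated human HepG2 cells; signal reports phosphorylation of biotinylated GST-cJun 1-79 at Ser73 with 10 µM ATP; % is set by controls: 0 for no effect and ±100 for the full control effect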). As to conditions: JNK3 lysate, c-Jun phosphorylation; series mostly up to 57.1 µM. In short, it runs like this:
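Biotinylated GST-cJun(1-79) served as substrate for JNK3 in HepG2 lysates stimulated with IL-1beta and TNF-alpha. ATP was 10 uM final, pH 7.6. Ser73 phosphorylation was quantified by AlphaScreen (680 nm excitation).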

Test [9] can be described thus: qHTS Assay for Lipid Storage Modulators (AID 1519; calls by dose curve). As to conditions: Drosophila S3 cells, BODIPY lipid droplet/cell ratio, laser cytometry, cells loaded with oleic acid; for activity change, negative = inhibition: at 57.5 µM (top of the series). The procedure, abridged:
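Cells seeded at 5,000 per well were treated with compounds over a concentration series and loaded with oleic acid (400 uM, as added). Lipid droplet fluorescence (488 nm excitation, 500-530 nm channel) was read by laser-scanning cytometry and normalized to 20 uM Triacsin C.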

For test [10], the target named is Dual specificity protein kinase CLK4 (Homo sapiens) (UniProt Q9HAZ1). Put plainly: qHTS Assay for Inhibitors of CDC-like Kinase 4 (Kinase-Glo Assay) (AID 1770). Note: nearly all actives have a fitted effect of over 65% in size. Note: potency is the fitted concentration of half-maximal effect. As to conditions: recombinant Clk4, Kinase-Glo ATP depletion luminescence; series mostly up to 66.7 µM. The procedure, abridged: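 Inhibition was judged from remaining ATP, measured by Ultra-Glo luciferase bioluminescence after Clk4 (25 nM) had acted on RS peptide at 1 uM ATP for 4.5 hours, room temperature.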
Chain of Dual specificity protein kinase CLK4 (Homo sapiens) (Q9HAZ1 whole entry, looked up): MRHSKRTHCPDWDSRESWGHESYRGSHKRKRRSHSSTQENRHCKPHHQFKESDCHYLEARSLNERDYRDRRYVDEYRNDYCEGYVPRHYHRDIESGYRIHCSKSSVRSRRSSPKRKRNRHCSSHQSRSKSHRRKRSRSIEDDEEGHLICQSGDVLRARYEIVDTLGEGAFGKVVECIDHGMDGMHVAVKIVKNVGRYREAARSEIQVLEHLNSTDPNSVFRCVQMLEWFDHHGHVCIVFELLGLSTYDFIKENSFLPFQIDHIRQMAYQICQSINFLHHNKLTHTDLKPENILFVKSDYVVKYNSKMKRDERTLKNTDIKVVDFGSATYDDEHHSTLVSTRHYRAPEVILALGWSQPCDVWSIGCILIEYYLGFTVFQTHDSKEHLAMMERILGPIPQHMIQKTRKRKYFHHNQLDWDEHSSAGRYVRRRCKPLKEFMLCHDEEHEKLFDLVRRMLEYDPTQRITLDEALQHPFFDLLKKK
In general terms: In qHTS, concentration-response curves come from the screen itself.

The target is the same in test [11]. Put plainly: qHTS Assay for Inhibitors of CDC-like Kinase 4 (ADP-FP Assay) (AID 1795).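 Note: recombinant human CLK4 phosphorylating RS repeat peptide at 1 µM ATP; % is set by controls: 0 for no effect and ±100 for the full control effect; nearly all actives have a fitted effect of over 60% in size.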 As to conditions: Transcreener ADP fluorescence polarization; series mostly up to 50 µM. The procedure, abridged: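 Inhibition of ADP formation by 6.25 nM Clk4 is measured using 1 uM ATP and 100 uM RS repeat peptide over one hour. Produced ADP displaces a fluorescent tracer from antibody, lowering polarization.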

Test [12] has as its target Ubiquitin carboxyl-terminal hydrolase 1 (Homo sapiens) (UniProt O94782). Put plainly: Inhibitors of USP1/UAF1: Pilot qHTS (AID 504865).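 Note: rhodamine fluorescence freed from ubiquitin-rhodamine substrate followed over time; top concentration of the series differs between compounds; % is set by controls: 0 for no effect and ±100 for the full control effect; nearly all actives have a fitted effect of over 35% in size.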 As to conditions: purified USP1/UAF1, Ub-rhodamine cleavage fluorescence; series mostly up to 54.9 µM. The procedure, abridged: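 Kinetic fluorescence assay: 1nM USP1/UAF1, 15 min compound preincubation, then 150nM Ub-Rho; 480/540 nm.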

Test [13] is described as follows: Primary qHTS for small molecule stabilizers of the endoplasmic reticulum resident proteome: Secreted ER Calcium Modulated Protein (SERCaMP) assay (AID 1508630). Note: % is set by controls: 0 for no effect and ±100 for the full control effect. As to conditions: SH-SY5Y GLuc-SERCaMP (Gaussia luciferase released on ER calcium loss) secretion, thapsigargin, luminescence; series mostly up to 38.4 µM. The procedure, abridged:
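The SH-SY5Y reporter protocol was run at 3 concentrations up to 38.3 uM (primary) or 11 concentrations (follow-up): 16 h compound, 100 nM thapsigargin for 4 h, then extracellular luciferase luminescence.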

Test [14] addresses 3',5'-cyclic-AMP phosphodiesterase 4B (Homo sapiens) (UniProt Q07343). Put plainly: qHTS Assay for Inhibitors of PDE-IV (AID 607; active = well fitted activation curve with a large enough effect in the main read-out, with a control signal flat, not every such curve was filed as active; note: % of control where 0% means no effect). As to conditions: HEK293 ACTOne CNG channel cells, membrane potential fluorescence; series mostly up to 22.9 µM. In short, it runs like this:
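Live HEK293 cells with a modified cyclic nucleotide-gated (CNG) channel report intracellular cAMP via membrane-potential dye fluorescence (ex 535/em 590 nm). Endogenous PDE-IV was targeted. Compounds were tested at up to 22.9 uM final; RO 20-1724 100 uM served as control.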

In test [15] the target is Cytochrome P450 3A4 (Homo sapiens) (UniProt P08684). Put plainly: qHTS Assay for Activators of Cytochrome P450 3A4 (AID 885). Note: nearly all actives have a fitted effect of over 65% in size. As to conditions: recombinant CYP3A4, Luciferin-PPXE luminescence, 60 min; series mostly up to 57.1 µM. The procedure, abridged: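 Using 20nM recombinant human CYP3A4 in potassium phosphate (200mM), substrate Luciferin-PPXE at 25uM, luminescent luciferin detection followed a 60-min RT NADPH reaction; data scaled to 57 uM ketoconazole.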
Chain of Cytochrome P450 3A4 (Homo sapiens) (P08684 whole entry, looked up): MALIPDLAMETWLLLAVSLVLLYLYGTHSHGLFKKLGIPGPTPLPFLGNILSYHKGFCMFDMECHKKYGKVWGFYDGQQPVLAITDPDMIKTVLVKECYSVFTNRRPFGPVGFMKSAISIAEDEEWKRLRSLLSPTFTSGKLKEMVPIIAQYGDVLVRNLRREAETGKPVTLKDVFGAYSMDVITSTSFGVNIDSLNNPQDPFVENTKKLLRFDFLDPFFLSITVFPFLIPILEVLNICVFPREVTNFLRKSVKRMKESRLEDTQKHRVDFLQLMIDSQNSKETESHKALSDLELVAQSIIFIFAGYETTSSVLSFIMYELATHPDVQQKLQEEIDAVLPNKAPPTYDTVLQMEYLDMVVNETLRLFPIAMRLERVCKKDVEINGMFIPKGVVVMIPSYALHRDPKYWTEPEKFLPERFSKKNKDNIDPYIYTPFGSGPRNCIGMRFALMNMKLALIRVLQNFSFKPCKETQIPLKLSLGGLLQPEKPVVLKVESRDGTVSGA

The target of test [16] is Dual specificity protein kinase CLK4 (Homo sapiens) (UniProt Q9HAZ1). Put plainly: qHTS Assay for Inhibitors of CDC-like Kinase 4 (ADP-Glo Assay) (AID 1771). Note: potency is the fitted concentration of half-maximal effect; nearly all actives have a fitted effect of over 70% in size. As to conditions: recombinant CLK4, ADP-Glo luminescence; series mostly up to 80 µM. The procedure, abridged: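 In this ADP-Glo format, 1 uM ATP and 100 uM RS peptide served as substrates for 25 nM Clk4 in Mg2+/EGTA/DTT/Triton buffer; reactions ran 1 hr at room temperature before luminescent ADP quantification.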

For test [17], the target named is Cytochrome P450 2C19 (Homo sapiens) (UniProt P33261). Put plainly: qHTS Assay for Inhibitors and Substrates of Cytochrome P450 2C19 (AID 899). Note: potency is the fitted concentration of half-maximal effect; nearly all actives have a fitted effect of over 60% in size. As to conditions: recombinant CYP2C19, luciferin-H EGE luminescence; series mostly up to 57.1 µM. The procedure, abridged:
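In 50mM KPO4, the reaction held 5nM enzyme and KM-level (10uM) Luciferin-H EGE; it ran 60 min at 37C after NADPH regeneration and a 10 min compound preincubation. Luminescence values were scaled to 57uM ketoconazole as complete inhibition.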

[18] abbreviates: measured here: cell count channel max response.
[19] abbreviates: measured here: lipid channel max response.

Chain of Cytochrome P450 1A2 (Homo sapiens) (P05177 whole entry, looked up): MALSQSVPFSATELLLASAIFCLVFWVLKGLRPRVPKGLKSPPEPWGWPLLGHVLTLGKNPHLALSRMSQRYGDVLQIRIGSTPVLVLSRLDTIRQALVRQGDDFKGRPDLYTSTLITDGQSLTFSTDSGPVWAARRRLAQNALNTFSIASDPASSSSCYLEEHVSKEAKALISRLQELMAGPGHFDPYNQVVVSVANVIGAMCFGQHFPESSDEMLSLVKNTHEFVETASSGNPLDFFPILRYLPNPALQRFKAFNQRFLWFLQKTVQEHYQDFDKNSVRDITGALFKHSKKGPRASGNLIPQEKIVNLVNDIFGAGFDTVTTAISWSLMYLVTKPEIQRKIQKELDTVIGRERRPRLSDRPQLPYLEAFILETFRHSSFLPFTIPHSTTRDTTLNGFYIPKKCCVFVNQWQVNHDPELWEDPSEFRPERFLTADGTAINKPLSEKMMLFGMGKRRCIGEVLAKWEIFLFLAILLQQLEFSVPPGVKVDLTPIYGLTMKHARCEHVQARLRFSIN
Chain of Ubiquitin carboxyl-terminal hydrolase 1 (Homo sapiens) (O94782 whole entry, looked up): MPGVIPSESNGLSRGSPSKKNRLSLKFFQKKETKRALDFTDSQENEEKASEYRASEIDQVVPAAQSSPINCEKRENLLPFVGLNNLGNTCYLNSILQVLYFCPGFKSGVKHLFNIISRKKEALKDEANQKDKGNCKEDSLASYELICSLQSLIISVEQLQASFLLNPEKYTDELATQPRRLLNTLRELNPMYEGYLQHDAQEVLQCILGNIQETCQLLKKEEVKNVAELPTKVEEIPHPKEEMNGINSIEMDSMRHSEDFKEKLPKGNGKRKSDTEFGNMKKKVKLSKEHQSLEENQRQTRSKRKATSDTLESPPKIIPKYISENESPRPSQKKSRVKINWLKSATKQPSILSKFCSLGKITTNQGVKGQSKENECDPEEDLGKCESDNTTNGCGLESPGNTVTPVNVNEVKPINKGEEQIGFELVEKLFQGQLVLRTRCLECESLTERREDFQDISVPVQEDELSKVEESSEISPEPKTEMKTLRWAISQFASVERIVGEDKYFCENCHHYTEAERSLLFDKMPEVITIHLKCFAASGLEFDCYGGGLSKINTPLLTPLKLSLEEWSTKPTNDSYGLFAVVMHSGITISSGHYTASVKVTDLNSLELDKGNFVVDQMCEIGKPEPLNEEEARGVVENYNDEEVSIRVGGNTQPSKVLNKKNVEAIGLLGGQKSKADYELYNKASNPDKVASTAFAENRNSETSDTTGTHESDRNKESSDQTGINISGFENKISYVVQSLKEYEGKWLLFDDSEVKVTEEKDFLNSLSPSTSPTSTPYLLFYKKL
Chain of 3',5'-cyclic-AMP phosphodiesterase 4B (Homo sapiens) (Q07343 whole entry, looked up): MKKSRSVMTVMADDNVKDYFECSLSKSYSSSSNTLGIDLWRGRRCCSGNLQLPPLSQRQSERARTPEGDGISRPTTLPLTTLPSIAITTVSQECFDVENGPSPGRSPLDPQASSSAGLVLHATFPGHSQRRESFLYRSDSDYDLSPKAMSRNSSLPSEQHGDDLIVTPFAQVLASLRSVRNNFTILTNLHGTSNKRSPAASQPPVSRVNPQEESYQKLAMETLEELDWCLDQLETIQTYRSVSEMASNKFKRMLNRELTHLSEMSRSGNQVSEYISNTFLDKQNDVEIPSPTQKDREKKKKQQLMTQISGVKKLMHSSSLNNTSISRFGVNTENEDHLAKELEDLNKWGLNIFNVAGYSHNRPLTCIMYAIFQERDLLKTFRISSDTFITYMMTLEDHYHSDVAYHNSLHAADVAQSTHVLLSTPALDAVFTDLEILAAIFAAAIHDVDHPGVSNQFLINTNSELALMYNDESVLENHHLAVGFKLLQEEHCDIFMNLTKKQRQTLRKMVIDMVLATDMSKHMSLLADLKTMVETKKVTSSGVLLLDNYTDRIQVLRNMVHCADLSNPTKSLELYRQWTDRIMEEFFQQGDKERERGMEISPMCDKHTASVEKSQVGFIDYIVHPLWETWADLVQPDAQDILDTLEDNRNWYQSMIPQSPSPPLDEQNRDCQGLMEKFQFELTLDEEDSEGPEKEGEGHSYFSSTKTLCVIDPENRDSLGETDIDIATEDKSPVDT
Chain of Cytochrome P450 2C19 (Homo sapiens) (P33261 whole entry, looked up): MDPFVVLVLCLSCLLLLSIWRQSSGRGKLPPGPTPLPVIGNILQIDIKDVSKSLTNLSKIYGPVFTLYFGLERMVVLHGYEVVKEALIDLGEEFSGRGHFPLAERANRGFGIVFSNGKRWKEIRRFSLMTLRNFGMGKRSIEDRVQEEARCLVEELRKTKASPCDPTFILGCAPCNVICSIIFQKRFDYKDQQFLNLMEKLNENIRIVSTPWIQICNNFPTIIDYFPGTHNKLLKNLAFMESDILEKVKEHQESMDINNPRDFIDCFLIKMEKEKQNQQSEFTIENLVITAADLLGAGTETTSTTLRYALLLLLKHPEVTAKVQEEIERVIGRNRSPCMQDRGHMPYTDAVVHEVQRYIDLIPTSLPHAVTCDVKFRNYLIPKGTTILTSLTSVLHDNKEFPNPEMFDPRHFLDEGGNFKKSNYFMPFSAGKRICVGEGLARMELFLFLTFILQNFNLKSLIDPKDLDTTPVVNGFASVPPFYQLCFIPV

Take `COc1ccc(-n2c(=O)c(-c3cccs3)nc3cncnc32)cc1`: the Potency in test [1] is > 11.4 µM (inactive); in test [3], 10 µM (active); in test [6], > 9.22 µM (inactive); in [7], > 46 µM (inactive). For the same compound, the activity change, negative = inhibition in test [2] was -19.3% (inactive); in test [4], 0.0711% (inactive); in test [9], -10.8% (inactive). Besides, the activity, negative = inhibition in test [5] was -0.243% (inactive). Moreover, the call in test [8] was inactive. The max response stood at 28.9% in test [9] (setting [18]) and 11.5% in test [9] (setting [19]). For the same compound, the Potency result in test [10], in [11], in test [12] and in test [13] was “inactive” in each case.
For the compound `CN(Cc1ccco1)c1cc(-c2ccoc2)ncn1`, the results for the Potency in test [1], in test [6] and in [7] were > 11.4 µM (inactive), > 46 µM (inactive) and > 46 µM (inactive), respectively. Moreover, the activity change, negative = inhibition in test [2] was -1.97% (inactive); in [4] it was -2.33% (inactive); in test [9], 6.03% (inactive). Moreover, the Potency entry in test [3], in test [14], in test [10], in test [11], in [12] and in test [13] was “inactive” in each case. In addition, the activity, negative = inhibition in [5] is 18.1% (inactive). The compound was classed as inactive in test [8]. In addition, the figures for the max response in [9] (setting [18]) and in test [9] (setting [19]) were 18% and 23.3%, respectively.
On to `COc1cccc(Cn2c(=O)cnc3cncnc32)c1`, for which the Potency is > 11.4 µM (inactive) in test [1]; > 9.22 µM (inactive) in test [6]; > 46 µM (inactive) in test [7]; 15.8 µM (active) in test [10]; 28.2 µM (active) in test [16]. In addition, the activity change, negative = inhibition in test [2] was 13.8% (inactive); in test [4], -18.4% (inactive); in test [9], 1.18% (inactive). In addition, the activity, negative = inhibition in [5] was -2.31% (inactive). The result in [8] was inactive. Besides, the Potency result in [15] and in test [13] was “inactive” in each case. Besides, the max response in [9] (setting [18]) is 17.1%; in [9] (setting [19]), 17.8%.
As to `Cc1ccccc1-c1cc(Nc2ccccc2)ncn1`, the Potency in test [1] was > 11.4 µM (inactive); in test [3], 3.98 µM (active); in [7], > 46 µM (inactive); in [17] it was 3.16 µM (active). Also, the activity change, negative = inhibition in test [2] was -4.93% (inactive); in test [4], 1.39% (inactive); in [9] it was 4.64% (inactive). In test [5], the activity, negative = inhibition is 4.11% (inactive). The compound was classed as inactive in test [8]. Further, the max response in test [9] (setting [18]) is 30.6%; in test [9] (setting [19]), 31.4%. Also, the Potency entry in [10], in test [11] and in test [13] was “inactive” throughout.
Consider `Cc1noc(C)c1-c1ccc2ncnc(N3CCN(C)CC3)c2c1`, for which the Potency in [1] is > 11.4 µM (inactive); in test [3] it was 12.6 µM (active); in test [6], > 46 µM (inactive); in test [7], > 46 µM (inactive); in [10], 10 µM (active); in [16], 10 µM (active). Also, in [8], the call was inactive. Further, the Potency result in test [15], in test [12] and in test [13] was “inactive” throughout. Further, the activity change, negative = inhibition in test [9] was 0.38% (inactive). Also, the values for the max response in [9] (setting [18]) and in test [9] (setting [19]) were 21% and 4.95%, respectively.
For the compound `O=c1cnc2cncnc2n1Cc1ccccc1Cl`, the Potency is > 11.4 µM (inactive) in test [1], 15.8 µM (active) in test [3], > 9.22 µM (inactive) in test [6] and > 46 µM (inactive) in test [7]. Further, the activity change, negative = inhibition is 8.55% (inactive) in test [2], -28.3% (inactive) in test [4] and -7.78% (inactive) in [9]. Besides, the activity, negative = inhibition in [5] was -5.06% (inactive). In addition, the compound was classed as inactive in test [8]. Besides, the results for the max response in test [9] (setting [18]) and in [9] (setting [19]) were -0.667% and -10.1%, respectively. For the same compound, the Potency entry in test [10], in test [11], in [12] and in test [13] was “inactive” in each case.

Values taken from PubChem BioAssay (NCATS).
